Calls of active or inactive are those of the source. Rule for the calls: active = hit-call score of the fitted dose curve at least 0.9, where 1 is the maximum; inactive = score below 0.9.
What was measured:
[1] = ATG_CRE_CIS: Attagene CIS-FACTORIAL HepG2 Assay for human cAMP Responsive Element (CRE) binding protein 3 (AID 2282926); conditions: HepG2 CRE cis-reporter, Attagene multiplexed mRNA; actives raise or lower the signal
In short: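 Induced reporter mRNA from a CRE cis element, measured in HepG2 among many multiplexed units at 24 h. Detection used RT-PCR plus capillary electrophoresis of fluorescent fragments; DMSO served as negative control.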

[2] = biological target: CCAAT/enhancer-binding protein beta (Homo sapiens) (UniProt P17676); assay: ATG_C_EBP_CIS: Attagene CIS-FACTORIAL HepG2 Assay for human CCAAT/Enhancer Binding Protein (C/EBP) beta (AID 2282927); conditions: HepG2 Attagene cis-factorial transcription factor reporter; actives raise or lower the signal
Sequence of CCAAT/enhancer-binding protein beta (Homo sapiens) (P17676 whole entry, looked up, the tested form may be a part): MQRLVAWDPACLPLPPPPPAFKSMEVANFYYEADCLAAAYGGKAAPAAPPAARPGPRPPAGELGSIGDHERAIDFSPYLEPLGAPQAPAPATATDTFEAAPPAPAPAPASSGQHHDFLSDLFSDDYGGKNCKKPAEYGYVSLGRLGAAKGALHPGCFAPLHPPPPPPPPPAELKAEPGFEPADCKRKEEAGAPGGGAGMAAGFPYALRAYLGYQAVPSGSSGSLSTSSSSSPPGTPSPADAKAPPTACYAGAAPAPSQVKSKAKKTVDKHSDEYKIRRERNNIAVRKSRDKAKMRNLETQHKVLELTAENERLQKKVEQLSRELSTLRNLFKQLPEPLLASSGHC
In short: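 Endogenous C/EBPb-driven reporter transcripts measured in transfected human HepG2 cells at 24 h via RT-PCR and capillary electrophoresis of labelled fragments. Activity fitted in both directions relative to DMSO baseline.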

[3] = ATG_CMV_CIS: Attagene CIS-FACTORIAL HepG2 Assay for human CMV (Internal Marker) (AID 2282928); conditions: HepG2 CMV promoter reporter, transcription factor profiling; actives raise or lower the signal;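 note: endpoint acts as a background internal control marker rather than a target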
In short: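 Fluorescence intensity of RT-PCR-derived reporter fragments, resolved by capillary electrophoresis, gives the signal. HepG2 liver cells bearing transfected cis-element reporters were treated 24 h; activity in either direction was fit relative to DMSO-treated controls.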

[4] = ATG_DR4_LXR_CIS: Attagene CIS-FACTORIAL HepG2 Assay for human Liver X Receptor (LXR), DR4 submotif (AID 2282929); conditions: HepG2 Attagene DR4 cis-reporter, mRNA transcription; actives raise or lower the signal
In short: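 Readout: reporter transcript fluorescence after RT-PCR and capillary electrophoresis, fitted bidirectionally against DMSO controls. Human HepG2 liver cells carried transiently transfected multiplexed reporter constructs; endogenous transcription factor activity measured 24 h post-dosing.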

[5] = biological target: Aryl hydrocarbon receptor (Homo sapiens) (UniProt P35869); assay: ATG_Ahr_CIS: Attagene CIS-FACTORIAL HepG2 Assay for human Aryl Hydrocarbon Receptor (Ahr) (AID 2282930); conditions: HepG2 AhR cis-factorial reporter transcription; actives raise or lower the signal
Sequence of Aryl hydrocarbon receptor (Homo sapiens) (P35869 whole entry, looked up): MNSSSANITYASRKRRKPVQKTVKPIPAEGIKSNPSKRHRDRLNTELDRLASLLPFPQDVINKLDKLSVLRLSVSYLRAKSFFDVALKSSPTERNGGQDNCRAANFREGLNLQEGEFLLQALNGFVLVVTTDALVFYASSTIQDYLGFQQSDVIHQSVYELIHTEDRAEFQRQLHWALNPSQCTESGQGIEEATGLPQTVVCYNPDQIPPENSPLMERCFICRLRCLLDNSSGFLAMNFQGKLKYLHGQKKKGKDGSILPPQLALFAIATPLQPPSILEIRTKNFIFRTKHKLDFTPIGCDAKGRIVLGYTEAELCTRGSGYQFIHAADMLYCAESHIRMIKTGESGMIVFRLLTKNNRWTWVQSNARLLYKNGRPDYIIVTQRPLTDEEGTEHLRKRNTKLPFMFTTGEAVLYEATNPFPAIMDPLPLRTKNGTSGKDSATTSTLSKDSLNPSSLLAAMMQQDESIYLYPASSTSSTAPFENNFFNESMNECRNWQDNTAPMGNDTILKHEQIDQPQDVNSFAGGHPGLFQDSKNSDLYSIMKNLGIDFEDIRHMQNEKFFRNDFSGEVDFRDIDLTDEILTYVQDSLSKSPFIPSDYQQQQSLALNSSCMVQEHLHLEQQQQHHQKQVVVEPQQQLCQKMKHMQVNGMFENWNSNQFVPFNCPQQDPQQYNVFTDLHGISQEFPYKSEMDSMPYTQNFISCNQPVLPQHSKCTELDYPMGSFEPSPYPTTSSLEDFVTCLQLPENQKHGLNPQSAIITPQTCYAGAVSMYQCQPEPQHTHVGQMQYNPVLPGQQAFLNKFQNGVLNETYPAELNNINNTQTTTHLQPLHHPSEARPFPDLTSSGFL
In short: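 Reporter mRNA levels, quantified by RT-PCR and fluorescent capillary electrophoresis, reflect endogenous AhR transcriptional activity in HepG2 cells carrying transfected cis-promoter reporter constructs. Readout at 24 h post-dose; gain or loss fitted against DMSO baseline.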

[6] = ATG_AP_1_CIS: Attagene CIS-FACTORIAL HepG2 Assay for human Activator Protein 1 (AP-1) (AID 2282931); conditions: HepG2 Attagene cis-factorial AP-1 reporter mRNA; actives raise or lower the signal
In short: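 Reporter transcripts were measured 24 h after dosing by RT-PCR and capillary electrophoresis of fluorescent fragments. Cells: HepG2 carrying transfected cis-regulated reporter constructs reading endogenous factor activity. Gain or loss fitted against DMSO.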

[7] = ATG_AP_2_CIS: Attagene CIS-FACTORIAL HepG2 Assay for human Activator Protein 2 (AP-2) (AID 2282932); conditions: HepG2 AP-2 cis-reporter, Attagene transcription factor profiling; actives raise or lower the signal
In short: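 Endogenous transcription factor activity is reported through transfected multiplex reporter constructs in HepG2, after 24 h of compound exposure. Transcripts were quantified by RT-PCR and capillary electrophoresis of fluorescent fragments. Bidirectional fit against DMSO.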

[8] = ATG_BRE_CIS: Attagene CIS-FACTORIAL HepG2 Assay for human Bone Morphogenetic Protein (BMP) Response Element (BRE) (AID 2282933); conditions: HepG2 BMP response element reporter, Attagene transcription factor profiling; actives raise or lower the signal
In short: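 Multiplexed cis-reporter assay, HepG2, 24 h exposure. mRNA from reporter units quantified via RT-PCR/CE; DMSO baseline; bidirectional curve fit.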

[9] = biological target: Retinoic acid receptor alpha (Homo sapiens) (UniProt P10276); assay: ATG_DR5_RAR_CIS: Attagene CIS-FACTORIAL HepG2 Assay for human Retinoic Acid Receptor Alpha (RARE), DR5 submotif (AID 2282934); conditions: HepG2 Attagene cis-factorial RARE DR5 reporter, mRNA; actives raise or lower the signal
Sequence of Retinoic acid receptor alpha (Homo sapiens) (P10276 whole entry, looked up): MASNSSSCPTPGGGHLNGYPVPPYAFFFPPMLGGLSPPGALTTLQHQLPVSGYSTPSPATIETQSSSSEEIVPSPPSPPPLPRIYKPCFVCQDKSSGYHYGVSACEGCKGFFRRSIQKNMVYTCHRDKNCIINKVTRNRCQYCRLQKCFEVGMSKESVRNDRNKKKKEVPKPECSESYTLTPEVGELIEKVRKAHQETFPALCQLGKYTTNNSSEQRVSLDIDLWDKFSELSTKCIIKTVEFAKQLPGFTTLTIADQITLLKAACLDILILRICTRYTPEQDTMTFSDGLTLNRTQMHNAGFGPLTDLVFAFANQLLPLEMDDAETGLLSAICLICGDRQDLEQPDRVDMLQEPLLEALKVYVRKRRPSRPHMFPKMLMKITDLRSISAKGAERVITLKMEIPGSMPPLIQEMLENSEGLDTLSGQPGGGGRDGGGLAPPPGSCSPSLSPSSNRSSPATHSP
In short: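 Reporter transcripts from a DR5-regulated unit, measured via RT-PCR plus capillary electrophoresis, reflect endogenous RAR activity in transiently transfected human HepG2 liver cells. Exposure lasted 24 h; gain or loss of signal scored against DMSO.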

[10] = biological target: Transcription factor E2F1 (Homo sapiens) (UniProt Q01094); assay: ATG_E2F_CIS: Attagene CIS-FACTORIAL HepG2 Assay for human E2F Transcription Factor 1 (AID 2282935); conditions: HepG2 Attagene cis-reporter, E2F reporter RNA transcripts; actives raise or lower the signal
Sequence of Transcription factor E2F1 (Homo sapiens) (Q01094 whole entry, looked up): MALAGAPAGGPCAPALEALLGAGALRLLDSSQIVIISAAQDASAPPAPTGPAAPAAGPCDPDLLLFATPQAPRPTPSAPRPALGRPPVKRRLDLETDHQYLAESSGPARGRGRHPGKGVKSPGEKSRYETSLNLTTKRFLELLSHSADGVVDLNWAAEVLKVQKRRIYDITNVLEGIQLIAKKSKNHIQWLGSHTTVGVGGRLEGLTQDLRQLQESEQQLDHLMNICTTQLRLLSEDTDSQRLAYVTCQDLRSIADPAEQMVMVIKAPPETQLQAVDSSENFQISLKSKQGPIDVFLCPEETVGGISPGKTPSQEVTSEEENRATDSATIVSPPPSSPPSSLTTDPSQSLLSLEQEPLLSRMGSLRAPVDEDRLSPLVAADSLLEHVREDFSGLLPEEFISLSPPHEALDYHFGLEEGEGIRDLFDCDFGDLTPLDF
In short: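 Gain or loss of reporter transcript, fitted against DMSO, reflects E2F1-driven transcription. Transiently transfected HepG2 dosed 24 h before RNA isolation. Quantified by fluorescent RT-PCR products separated by capillary electrophoresis.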

[11] = ATG_E_Box_CIS: Attagene CIS-FACTORIAL HepG2 Assay for human Enhancer Box (E-box) (AID 2282936); conditions: HepG2 E-box cis-reporter transcription, actives raise or lower the signal
In short: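 E-box-driven reporter transcripts measured in transiently transfected HepG2 after 24 h exposure: RNA reverse-transcribed, PCR-amplified, fluorescently labelled, digested and resolved by capillary electrophoresis. Gain or loss relative to DMSO.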

[12] = ATG_M_61_CIS: Attagene CIS-FACTORIAL HepG2 Assay for M61 Transcription Factor (Internal Marker) (AID 2282937); conditions: HepG2 Attagene CIS-FACTORIAL M61 internal marker reporter; actives raise or lower the signal
In short: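 Readout: fluorescent reporter mRNA fragments resolved by capillary electrophoresis after RT-PCR. Transiently transfected human HepG2 cells carried MRTU constructs reporting endogenous TF activity; 24 h chemical exposure; gain or loss of signal fitted relative to DMSO.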

[13] = ATG_M_19_CIS: Attagene CIS-FACTORIAL HepG2 Assay for M19 Transcription Factor (Internal Marker) (AID 2282939); conditions: HepG2 Attagene CIS-FACTORIAL M19 internal marker reporter; actives raise or lower the signal
In short: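 Signals come from fluorescence of labelled reporter-specific PCR fragments resolved by capillary electrophoresis, following 24 h treatment of HepG2 cells transfected with cis-promoter reporter units; activity was fitted in both directions relative to DMSO.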

[14] = ATG_ERE_CIS: Attagene CIS-FACTORIAL HepG2 Assay for Estrogen Response Element (ERE) (AID 2282940); conditions: HepG2 ERE cis-reporter, Attagene RNA transcript; actives raise or lower the signal
In short: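 Fluorescence of capillary-separated, FAM-labelled reporter cDNA fragments indicates reporter mRNA levels in HepG2 cells exposed to chemicals for 24 h. Transient transfection with cis-regulated units; data fitted in both directions against DMSO.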

[15] = ATG_Ets_CIS: Attagene CIS-FACTORIAL HepG2 Assay for human Erythroblast Transformation Specific (ETS) (AID 2282941); conditions: HepG2 ETS cis-reporter transcription, actives raise or lower the signal
In short: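 Multiplexed reporter transcript profiling: HepG2, 24 h treatment, total RNA to cDNA, PCR, 6-FAM labelling, HpaI cut, capillary electrophoresis. Gain- or loss-of-signal fitted against DMSO.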

[16] = biological target: Hepatocyte nuclear factor 3-beta (Homo sapiens) (UniProt Q9Y261); assay: ATG_FoxA2_CIS: Attagene CIS-FACTORIAL HepG2 Assay for human Forkhead box A2 (FOXA2) (AID 2282942); conditions: HepG2 cis-reporter transcription factor activity, 24 h; actives raise or lower the signal
Sequence of Hepatocyte nuclear factor 3-beta (Homo sapiens) (Q9Y261 whole entry, looked up): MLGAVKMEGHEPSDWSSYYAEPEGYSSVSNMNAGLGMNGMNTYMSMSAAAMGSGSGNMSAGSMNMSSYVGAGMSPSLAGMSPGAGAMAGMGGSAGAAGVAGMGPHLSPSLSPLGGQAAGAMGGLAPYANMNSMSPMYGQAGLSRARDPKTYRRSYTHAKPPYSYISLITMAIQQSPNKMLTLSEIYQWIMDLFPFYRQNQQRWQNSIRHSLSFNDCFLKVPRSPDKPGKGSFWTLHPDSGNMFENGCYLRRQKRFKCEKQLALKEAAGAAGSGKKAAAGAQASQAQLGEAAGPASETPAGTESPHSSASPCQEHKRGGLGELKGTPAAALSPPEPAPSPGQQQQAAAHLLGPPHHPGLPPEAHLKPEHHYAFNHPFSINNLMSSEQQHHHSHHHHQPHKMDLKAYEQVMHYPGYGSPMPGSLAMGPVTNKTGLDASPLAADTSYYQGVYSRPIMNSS
In short: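 Readout: fluorescent reporter transcripts resolved by capillary electrophoresis after RT-PCR. Transiently transfected HepG2, 24 h compound exposure, endogenous TF activity at cis promoter elements. Gain or loss of signal fitted relative to DMSO.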

[17] = ATG_FoxO_CIS: Attagene CIS-FACTORIAL HepG2 Assay for human Forkhead box O (FoxO) (AID 2282943); conditions: HepG2 Attagene cis-reporter, FoxO element, mRNA; actives raise or lower the signal
In short: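 Endogenous transcription factor activity read from multiplexed cis-promoter reporter transcripts in transiently transfected HepG2, 24 h after dosing. Reporter RNA measured via RT-PCR plus capillary electrophoresis of FAM-labeled products; gain or loss relative to DMSO.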

[18] = ATG_GATA_CIS: Attagene CIS-FACTORIAL HepG2 Assay for human GATA Binding Protein (AID 2282944); conditions: HepG2 GATA cis-element reporter, Attagene multiplex mRNA; actives raise or lower the signal
In short: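 After transfecting HepG2 cells with multiple cis-regulated reporter units, chemicals are dosed for 24 h; isolated RNA undergoes RT-PCR and fluorescent labeling before capillary electrophoresis, with activity expressed against DMSO.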

[19] = ATG_GLI_CIS: Attagene CIS-FACTORIAL HepG2 Assay for human Zinc Finger Protein GLI1 (AID 2282945); conditions: HepG2, Attagene cis-factorial reporter mRNA, GLI element; actives raise or lower the signal
In short: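 Bidirectional curve fits relative to DMSO, using reporter mRNA levels from RT-PCR plus capillary electrophoresis. Cells were HepG2 transiently carrying cis-regulated reporter constructs, harvested 24 h after dosing.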

[20] = ATG_EGR_CIS: Attagene CIS-FACTORIAL HepG2 Assay for human Early Growth Response 1 (EGR1) (AID 2282938); conditions: HepG2 Attagene CIS-FACTORIAL EGR reporter mRNA; actives raise or lower the signal
In short: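 Read-out: fluorescent reporter-mRNA fragments resolved by capillary electrophoresis after RT-PCR, 24 h post-dose in transiently transfected HepG2. Endogenous transcription-factor activity reported via cis-element-regulated reporter units; gain or loss fitted relative to DMSO.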

Measured: outcome

CCCCCCCCCCCCCOP(=O)(O)O
not listed: [20]
inactive: all other assays above

CCOC(=O)[C@H](C)O
not listed: [16] | [17]
inactive: all other assays above

CCCCCC/C=C/C=O
not listed: [14] | [16]
inactive: all other assays above

Cc1cc(C)c(C(=O)O)c(C)c1
not listed: [16]
inactive: all other assays above

CC(=O)Nc1ccc2c(c1)Cc1cc(NC(C)=O)ccc1-2
not listed: [15]
inactive: all other assays above

Source: PubChem BioAssay (EPA / NIEHS)
